Measured values reported in the supplement of paper PMC10646978.
± gives the standard deviation.

What was measured:
Conditions in all cases: modulator concentration 10 µM
[1] = system: RAW-Dual (murine macrophage reporter line); experiment: NF-kB reporter (SEAP) activity fold change vs agonist alone; higher = enhanced NF-kB activity
In short: (§1)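 RAW-Dual murine macrophage reporter cells were plated at 50 000 per well in 384-well plates, pin-transferred compound to 10 μM final, and pre-incubated for 1 hour at 37 °C before a PRR agonist was added and the cells incubated overnight. NF-κB activity was read from supernatant SEAP with QUANTI-Blue at 620 nm absorbance, and IRF activity from Lucia luciferase with QUANTI-Luc by luminescence. Each signal was expressed as fold change by dividing by the mean agonist-only control on the same plate. Two replicate plates were averaged, with errors obtained by propagation.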

[2] = system: RAW-Dual (murine macrophage reporter line); experiment: IRF reporter (Lucia luciferase) activity fold change vs agonist alone; higher = enhanced IRF activity
In short: as §1

[3] = system: RAW-Dual (murine macrophage reporter line); experiment: viability score (confluency relative to resting cells, overnight) (fraction); higher = more viable, active = viable (0.7 or more)
In short: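 Compound was added at a final 10 μM to RAW-Dual macrophages in 384-well plates and left overnight. Confluency was imaged with IncuCyte, and two masks were generated in IncuCyte software over all imaged wells. Each viability score is confluency relative to resting cells, and a compound met the cutoff only when both masks were above 70% of resting cells.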

[4] = agonist: CpG ODN 1826 0.5 ug/mL

Structure (SMILES) | NF-kB reporter [1, 4] | NF-kB reporter ([1]; agonist: LPS 0.1 ug/mL) | NF-kB reporter ([1]; agonist: MPLA […]) | IRF reporter ([2]; agonist: 3'3'-cGAMP 10 ug/mL) | IRF reporter ([2]; agonist: LPS 0.1 ug/mL) | IRF reporter ([2]; agonist: MPLA […]) | viability score [3]
Nc1nc(=O)n([C@@H]2CS[C@H](CO)O2)cc1F | 1.59 ± 0.24 | 1.3 ± 0.46 | 1.21 ± 0.073 | 0.62 ± 0.15 | 0.98 ± 0.22 | 0.836 ± 0.21 | 1 (active)
O=C1C(Cl)=C(N2CCCCC2)C(=O)N1c1cc(Cl)c(Cl)cc1Cl | 0.743 ± 0.063 | 0.737 ± 0.049 | 0.857 ± 0.03 | 0.352 ± 0.026 | 1.07 ± 0.1 | 1.01 ± 0.15 | 0.993 (active)
CCOc1ccc(OCCCCOc2cccc(C)c2)cc1 | 0.961 ± 0.094 | 1.11 ± 0.074 | 0.932 ± 0.082 | 1 ± 0.051 | 1.27 ± 0.18 | 1.07 ± 0.068 | 1.01 (active)
CC(Nc1ccc(N)cc1)=C1C(=O)c2ccccc2C1=O | 0.913 ± 0.083 | 0.855 ± 0.043 | 1.01 ± 0.09 | 0.888 ± 0.059 | 1.49 ± 0.1 | 1.68 ± 0.15 | 1 (active)
COc1ccc(CNC(=O)NCC#CCOc2cccc(C(F)(F)F)c2)cc1OC | 1.07 ± 0.11 | 1.07 ± 0.098 | 0.95 ± 0.063 | 1.01 ± 0.05 | 1.09 ± 0.13 | 1.13 ± 0.29 | 1.01 (active)
C[C@@H](O[C@H]1OCCN(Cc2n[nH]c(=O)[nH]2)[C@H]1c1ccc(F)cc1)c1cc(C(F)(F)F)cc(C(F)(F)F)c1 | 0.545 ± 0.086 | 0.634 ± 0.031 | 0.806 ± 0.073 | 0.961 ± 0.045 | 1.29 ± 0.084 | 1.04 ± 0.09 | 1.02 (active)
Oc1c(Cl)cc(Cl)cc1C=Nc1cc(Cl)cc(Cl)c1 | 0.734 ± 0.14 | 0.915 ± 0.076 | 0.761 ± 0.066 | 0.437 ± 0.019 | 1.05 ± 0.1 | 1.09 ± 0.14 | 0.734 (active)
Cc1nc(-c2ccc(S(=O)(=O)N3C4CCC3CC(Oc3cccnc3)C4)cc2)co1 (centres undefined) | 1 ± 0.093 | 1.08 ± 0.086 | 0.94 ± 0.051 | 1.04 ± 0.077 | 1.14 ± 0.087 | 1 ± 0.092 | 1.01 (active)
Nc1ccn([C@@H]2O[C@H](CO)[C@@H](O)C2(F)F)c(=O)n1 | 1.8 ± 0.25 | 1.07 ± 0.28 | 1.21 ± 0.11 | 1.59 ± 0.088 | 1.61 ± 0.35 | 1.33 ± 0.31 | 0.241 (inactive)
N#CC1=C(NC(=S)NC(=O)c2ccccc2)c2ccccc2CC12CCCCC2 | 0.818 ± 0.096 | 0.577 ± 0.12 | 1.08 ± 0.085 | 1.76 ± 0.18 | 1.41 ± 0.098 | 1.73 ± 0.18 | 0.877 (active)
CC(C)NC(=N)NC(=N)Nc1ccc(Cl)cc1 [Prestw-999] | 0.806 ± 0.053 | 1.33 ± 0.1 | 1.27 ± 0.087 | 0.994 ± 0.059 | 1.18 ± 0.12 | 0.954 ± 0.3 | 0.994 (active)
CN(C)C(CNC(=O)NCc1ccc(F)cc1)c1ccc2c(c1)CCO2 (centres undefined) | 0.838 ± 0.048 | 1.09 ± 0.092 | 1.04 ± 0.055 | 1.12 ± 0.064 | 1 ± 0.062 | 0.804 ± 0.12 | 0.994 (active)
Cc1cc(/C=C/C#N)cc(C)c1Nc1ccnc(Nc2ccc(C#N)cc2)n1 | 0.602 ± 0.17 | 0.605 ± 0.044 | 1.3 ± 0.12 | 0.209 ± 0.014 | 0.662 ± 0.071 | 0.886 ± 0.13 | 0.985 (active)
Cn1cnc([N+](=O)[O-])c1Sc1ncnc2nc[nH]c12 | 1.1 ± 0.2 | 0.844 ± 0.23 | 0.983 ± 0.077 | 0.934 ± 0.031 | 1.2 ± 0.33 | 0.986 ± 0.23 | 0.983 (active)
COc1ccc2sc(C)[n+](CCCS(=O)(=O)[O-])c2c1 | 0.951 ± 0.088 | 1.08 ± 0.074 | 0.923 ± 0.064 | 0.923 ± 0.086 | 1.05 ± 0.12 | 1.1 ± 0.3 | 1 (active)
C=CCNC(=O)COc1ccccc1C | 0.782 ± 0.073 | 0.887 ± 0.042 | 0.985 ± 0.086 | 1.05 ± 0.048 | 1.36 ± 0.082 | 1.48 ± 0.16 | 1 (active)
Cc1ncsc1C(=O)NC1CCC(F)(F)CC1 | 1.06 ± 0.068 | 1.1 ± 0.088 | 0.991 ± 0.033 | 0.68 ± 0.034 | 1.01 ± 0.057 | 1 ± 0.1 | 0.999 (active)
CCC(=O)Nc1ccc(N2CCOCC2)c(Cl)c1 | 1.11 ± 0.12 | 0.945 ± 0.087 | 1.03 ± 0.052 | 0.838 ± 0.095 | 0.982 ± 0.054 | 1.01 ± 0.11 | 0.996 (active)
O=C(Nc1cc(C(F)(F)F)cc(C(F)(F)F)c1)c1cc(Br)ccc1Cl | 0.966 ± 0.11 | 1.02 ± 0.066 | 0.912 ± 0.059 | 0.693 ± 0.043 | 1.52 ± 0.2 | 1.05 ± 0.2 | 1.01 (active)
CCOC(=O)C1=C(C)OC(N)=C(C#N)C1c1ccc(O)c(OCC)c1 (centres undefined) | 1.19 ± 0.075 | 1.04 ± 0.064 | 1.07 ± 0.099 | 0.939 ± 0.038 | 1.31 ± 0.12 | 1.16 ± 0.11 | 1.01 (active)
Nc1ncnc2c1ncn2[C@@H]1O[C@H](COP(=O)(O)O)[C@@H](O)[C@H]1O [Prestw-356] | 1.37 ± 0.16 | 1.09 ± 0.11 | 1.23 ± 0.12 | 1.32 ± 0.069 | 1.21 ± 0.16 | 1.36 ± 0.28 | 1.03 (active)
Nc1nc(NC2CC2)c2ncn([C@H]3C=C[C@@H](CO)C3)c2n1 [Prestw-1512] | 1.12 ± 0.18 | 1.18 ± 0.11 | 1.02 ± 0.087 | 0.935 ± 0.031 | 1.01 ± 0.21 | 1.12 ± 0.19 | 0.974 (active)
CN1CCC(=C2c3ccccc3CCc3sccc32)CC1.O=C(O)CC(O)C(=O)O | 0.574 ± 0.054 | 0.705 ± 0.035 | 0.868 ± 0.094 | 0.692 ± 0.036 | 1.09 ± 0.073 | 1 ± 0.12 | 0.385 (inactive)
Cc1cc(C)nc(NS(=O)(=O)c2ccc(NC(=O)C=Cc3cccc4ccccc34)cc2)n1 | 1.14 ± 0.091 | 1.14 ± 0.083 | 1.17 ± 0.091 | 0.248 ± 0.026 | 1.21 ± 0.12 | 1.04 ± 0.17 | 0.956 (active)
Cn1cnc2c(F)c(Nc3ccc(Br)cc3Cl)c(C(=O)NOCCO)cc21 | 0.288 ± 0.015 | 0.124 ± 0.0099 | 0.183 ± 0.013 | 0.852 ± 0.061 | 3.68 ± 0.24 | 2.42 ± 0.19 | 0.684 (inactive)
O=C(COc1ccccc1)N1CCCC1Cn1nccn1 (centres undefined) | 0.962 ± 0.09 | 0.951 ± 0.077 | 0.923 ± 0.1 | 0.904 ± 0.049 | 1.17 ± 0.1 | 1.06 ± 0.25 | 0.975 (active)
COc1cccc(S(=O)(=O)N2CCCC(c3nnc(C(F)(F)F)o3)C2)c1 (centres undefined) | 0.892 ± 0.039 | 1.08 ± 0.09 | 1.03 ± 0.06 | 0.885 ± 0.041 | 1.11 ± 0.27 | 1.3 ± 0.36 | 1.02 (active)
